PV pol inh = poliovirus RdRp elongation inhibitors, primary screen, biochemical, fluorescence polarization, total intensity | Genome polyprotein (Poliovirus type 1 (strain Mahoney)), P03300 | poliovirus polymerase elongation; active compounds read low | % elongation, % (compound at 16.7 µg/mL) | 150,000 tested, 0.66% active | AID 588519, 2011; in the data active = % elongation below about 90%
MenB inh = M. tuberculosis MenB inhibitors, primary screen, biochemical, absorbance; 1,4-dihydroxy-2-naphthoyl-CoA synthase (Mycobacterium tuberculosis (strain ATCC 25618 / …; MenB enzyme assay, absorbance read-out; inhibition, % (concentration not given with the values); 100,000 tested, 0.43% active; in the data active = inhibition above about 21%, passing the limit was not always enough
Target sequence (P9WNP5 whole entry, looked up): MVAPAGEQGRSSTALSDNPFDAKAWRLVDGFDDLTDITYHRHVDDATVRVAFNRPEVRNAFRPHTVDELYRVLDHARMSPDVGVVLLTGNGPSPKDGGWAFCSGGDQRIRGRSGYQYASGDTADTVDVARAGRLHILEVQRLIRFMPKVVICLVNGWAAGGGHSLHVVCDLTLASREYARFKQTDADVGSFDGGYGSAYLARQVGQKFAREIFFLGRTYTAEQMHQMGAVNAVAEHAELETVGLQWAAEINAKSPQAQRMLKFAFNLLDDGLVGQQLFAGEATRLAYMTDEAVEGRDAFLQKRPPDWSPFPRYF
Mtb MbtI inh = MbtI salicylate synthase inhibitors, primary screen, biochemical, fluorescence intensity. P9WFX0. purified MbtI enzyme, fluorescence intensity read-out. inhibition, % (no concentration beside the values). 100,000 tested, 0.89% active. AID 493033, 2011; in the data active = inhibition mostly above about 56%, no sharp cut-off; inactive = mostly below about 77%
Each line names hits and unclear results; the compound was inactive in the other large screens. In the library only some 1.5% were active in any assay of this set; here they are far more common.

CCN(CC)C(N)=S	none
Cc1ccc(C(=O)Nc2nncs2)cc1	MenB inh 26
c1csc(C2=Nn3c(Cn4nnc5ccccc54)nnc3SC2)c1	none
CCc1nn(CC(=O)NCc2ccc(C)cc2)c(=O)c2cc3occc3n12	PV pol inh 72 (no result: MenB inh, Mtb MbtI inh)
COc1ccccc1NC(=O)/N=C1\NC(=O)C(C(C)C)O1 (stereo not given)	none
CCCCS(=O)(=O)CC(O)CSc1nc(-c2ccc(C)cc2)cc(-c2ccccc2)c1C#N (stereo not given)	PV pol inh 81 (no result: MenB inh, Mtb MbtI inh)
CN1C2CCC1CC(O)C2 (stereo not given)	none
NS(=O)(=O)c1ccc(CCNC(=S)NCc2ccco2)cc1	none
CCNC(=O)C1CCCN(c2nn3cc(-c4ccc(C)cc4)nc3s2)C1 (stereo not given)	none (no result: MenB inh, Mtb MbtI inh)
COc1ccc(OC)c(N2C(=O)C=CC2=O)c1	Mtb MbtI inh 97 (no result: MenB inh)
C[n+]1c(-c2ccccc2)csc1NC1CCCCC1	none
O=C(CSc1cn(Cc2ccccc2Cl)c2ccccc12)N1CCCC1	none
CC(=O)c1ccc(NC(=O)C2=CC(c3ccc(C)cc3)=NS(=O)(=O)N2C)cc1	PV pol inh 8.0 (no result: MenB inh, Mtb MbtI inh)
C/C=C/C(=O)Nc1ccccc1OC	none
CC(C)(C)c1ccc(C(=O)Nc2ccon2)cc1	none
Nc1cccc(C2=NCCN2)c1	none (no result: Mtb MbtI inh)
O=C(CSc1ccc2c(c1)OCCO2)Nc1ccccc1	none
NNc1nnc(-c2ccccc2)c(-c2ccccc2)n1	Mtb MbtI inh 73
Cc1ccc(C)n1-c1ccsc1C(=O)NN	none
CCOC(=O)c1cc(C(=O)O)nn1C	MenB inh 28
COc1cccc(C2CC(=O)NC(SC)=C2C#N)c1 (stereo not given)	none
CC1C(=O)NN=C1C(=O)N/N=C/c1ccc(OC(=O)c2ccco2)cc1 (stereo not given)	none
CCOC(=O)C1=NN(c2ccccc2)C(=O)/C1=C\c1ccc(N(C)C)cc1	Mtb MbtI inh 98
COc1cccc(NCCCCO)c1	none
CC1=C(C(=O)Nc2ccccc2)C(c2ccccc2)n2ncc(C(=O)Nc3ccccc3)c2N1 (stereo not given)	none
Clc1ccc(CSc2ncccn2)cc1	none
C/[N+]([O-])=C\c1ccc(C#N)cc1	none
CCn1c(=NC(=O)c2ccc(C#N)cc2)sc2cccc(F)c21	none
NC(=O)c1cc(S(=O)(=O)NCc2ccccc2)cs1	PV pol inh -12 (no result: MenB inh, Mtb MbtI inh)
Cc1sc2nc(SCC(=O)c3ccc(O)cc3O)[nH]c(=O)c2c1C	PV pol inh 76, Mtb MbtI inh 88
O=S(=O)(c1ccc(I)cc1)N1CCCCCC1	none
CC(C)(C)OC(=O)N1CCC(c2c(C(=O)NCCN3CCOCC3)cnn2-c2ccc(F)cc2)CC1	none (no result: MenB inh, Mtb MbtI inh)
CC(C)Sc1nc2sc3c(c2c(=O)n1Cc1ccccc1)CCCC3	none (no result: MenB inh, Mtb MbtI inh)
COc1cccc(N=C2NNC(C)=C(C(=O)N(C)C)S2)c1	PV pol inh 83, Mtb MbtI inh 59
Cc1ccc(-c2c(CN3CCN(c4cccc(C)c4C)CC3)csc2C)cc1	none (no result: MenB inh, Mtb MbtI inh)
COc1ccc(CCNC(=O)c2ccc3c(=O)n(CCC4=CCCCC4)c(=S)[nH]c3c2)cc1OC	none
CCN(CC)C(=O)c1sc(NC(=O)C(C)Sc2nc(-c3ccccc3)cc(C(F)(F)F)n2)c(C(=O)OC)c1C (stereo not given)	PV pol inh 84 (no result: MenB inh, Mtb MbtI inh)
COCc1c(CN)cnc(C)c1N	none
CSC1=C(C#N)C2(CCCC2)C(C#N)C(=O)N1 (stereo not given)	none (no result: MenB inh)
COCc1c(CSSCc2cnc(C)c(O)c2COC)cnc(C)c1O	PV pol inh 86, MenB inh 38
COc1ccc(C2CC(=O)N3CN(C4CCCCC4)CSC3=C2C#N)cc1 (stereo not given)	PV pol inh 75 (no result: MenB inh, Mtb MbtI inh)
O=C(CN1CCN(S(=O)(=O)/C=C/c2ccccc2)CC1)NC1CCCc2ccccc21 (stereo not given)	none
CCO/C=C1/C(=O)NC(=O)c2ccccc21	none
ClCc1cnn(-c2ccccc2)c1-n1cccc1	none (no result: PV pol inh, MenB inh)
C=CCN(C)C1CC(=O)N(c2ccc(C)c(Cl)c2)C1=O (stereo not given)	Mtb MbtI inh 95
Cc1ccc(S(=O)(=O)N=C2C=CC(=O)C=C2)cc1	Mtb MbtI inh 96
CCCC(=O)N1c2nc(C(C)C)nn2C2(CCCCC2)[C@@H]2CCCC[C@@H]21	none (no result: MenB inh, Mtb MbtI inh)
CCCCNC(=O)C1CCN(Cc2ccccc2OCC)CC1	none
Cc1ccc(-c2cc(-c3ccccc3)c(C#N)c(SCC(O)CS(=O)(=O)Cc3ccccc3)n2)cc1 (stereo not given)	none (no result: MenB inh, Mtb MbtI inh)
COC(=O)Nc1ccc(N=Cc2cccs2)cc1	none (no result: Mtb MbtI inh)
CCN(CC)CCn1c(=N)n(Cc2ccc(C(C)(C)C)cc2)c2ccccc21	none
CC(C)NC(=O)COc1ccc(-c2ccccc2)cc1	none (no result: MenB inh)
N#Cc1c(N)cc(N)nc1SCc1ccc(Cl)c(Cl)c1	none
CCOC(=O)CSc1nc2ncccc2c(=O)n1Cc1ccccc1	none
Cc1ccc(S(=O)(=O)NC(CO)C(=O)O)cc1 (stereo not given)	MenB inh 31
NCCN1CCCC1=O	MenB inh 28
C=C1C2(C(=O)N3CCc4ccccc43)CCC(C2)C1(C)C (stereo not given)	none
CCSc1nc(N(C)C)nc(N2CCOCC2)n1	none
Cc1ccc(Cl)cc1NC(=O)c1cc2c(=O)n3cccc(C)c3nc2n1C	none (no result: MenB inh, Mtb MbtI inh)
O=C1COc2ccc(-c3cc(-c4ccccc4)c4c(n3)-c3ccccc3OC4)cc2N1	none (no result: MenB inh, Mtb MbtI inh)
CCCCN(Cc1ccccc1)S(=O)(=O)c1cccc2nsnc12	none (no result: PV pol inh, MenB inh)
C/C(=C\C(=O)c1cccnc1)Nc1ccccc1O	MenB inh 60
CSc1ccccc1NC(=O)c1noc2c1CC(C(C)(C)C)CC2 (stereo not given)	none
O=C1c2ccccc2C(=O)N1CCCc1nn2c(-c3cccnc3)nnc2s1	Mtb MbtI inh 64
O=C(O)c1ccc(C2Nc3ccccc3C3C=CCC32)cc1 (stereo not given)	PV pol inh 59 (no result: Mtb MbtI inh)
O=C(COC(=O)/C=C/c1ccc(F)cc1)Nc1ncccn1	PV pol inh 84
CCOc1ccc(C(c2c(O)cc(C)n(CCOC)c2=O)N2CCN(c3ccccc3F)CC2)cc1 (stereo not given)	none (no result: MenB inh, Mtb MbtI inh)
CCOC(=O)c1cnc2ccc(OCC)cc2c1NCCCN1CCOCC1	PV pol inh 89 (no result: Mtb MbtI inh)
CC(C)(C)c1ccc(-c2nnc(-c3ccc(N4CCOCC4)cc3)o2)cc1	MenB inh 34.7
COc1ccc(-c2[nH]ncc2C(=O)NCc2ccccc2)cc1	none
CC(C)(CO)NC(=O)c1ccc(Cl)cc1	none (no result: PV pol inh, MenB inh)
COc1ccc(NC=O)c(CS(=O)(=O)c2ccc(C)cc2)n1	none (no result: Mtb MbtI inh)
CCOC(=O)C1=C(CC)Nc2ccccc2N=C1NC(=O)C1Cc2ccccc2CN1S(=O)(=O)CC (stereo not given)	none
Cc1nsc(N)c1C(=O)OCc1ccc(C#N)cc1	none
Nc1nc(N)c2[nH]c(C3CCCCC3)nc2n1	PV pol inh 79.0
O=C(NCCSc1nnnn1-c1ccccc1)c1ccccc1	none
O=C(CC(SC1CCCCC1)C(=O)O)c1ccc(Br)cc1 (stereo not given)	none (no result: Mtb MbtI inh)
OC1CCOc2ccccc21 (stereo not given)	none
CC(C=C1C(=O)NC(=O)NC1=O)c1ccccc1 (stereo not given)	none
CN=C1c2c(C)c3cc(OC)ccc3n2CCN1C	none
NC(=O)c1cc(-c2csc(-c3ccccn3)n2)ccc1O	none
Cc1cc(C)n(C(=O)C(C)NC(=O)c2ccccc2)n1 (stereo not given)	MenB inh 23 (no result: Mtb MbtI inh)
O=C(Nc1cccc(C2=NCCN2)c1)Nc1cccc(C2=NCCN2)c1	PV pol inh 68 (no result: Mtb MbtI inh)
Cc1ccc(C2C=C(c3ccccc3)NC(=O)C2C#N)cc1 (stereo not given)	none (no result: Mtb MbtI inh)
S=C1CSc2ccccc2N1	Mtb MbtI inh 78
Cc1csc(=Nc2ccccc2F)n1/N=C/c1ccncc1	PV pol inh 83

Source: PubChem BioAssay
